Results published in article PMC4336329 (PLoS ONE, 2015).
About 14,000 (4.5%) of roughly 310,000 compounds showed an effect of 50% or more. The effect is printed as a negative number. Many of the other results were omitted from the sample, so strong results are more common in it than they were.

These compounds were tested against human ether-à-go-go-related gene (hERG) potassium channel (human, UniProt Q12809) (assay: primary screen, population patch clamp on CHO cells stably expressing hERG; higher = less effect of the substance).
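Also: peak tail current of the secondary pulse compared with the same well before compound.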

Sequence of human ether-à-go-go-related gene (hERG) potassium channel (Q12809 whole entry, looked up): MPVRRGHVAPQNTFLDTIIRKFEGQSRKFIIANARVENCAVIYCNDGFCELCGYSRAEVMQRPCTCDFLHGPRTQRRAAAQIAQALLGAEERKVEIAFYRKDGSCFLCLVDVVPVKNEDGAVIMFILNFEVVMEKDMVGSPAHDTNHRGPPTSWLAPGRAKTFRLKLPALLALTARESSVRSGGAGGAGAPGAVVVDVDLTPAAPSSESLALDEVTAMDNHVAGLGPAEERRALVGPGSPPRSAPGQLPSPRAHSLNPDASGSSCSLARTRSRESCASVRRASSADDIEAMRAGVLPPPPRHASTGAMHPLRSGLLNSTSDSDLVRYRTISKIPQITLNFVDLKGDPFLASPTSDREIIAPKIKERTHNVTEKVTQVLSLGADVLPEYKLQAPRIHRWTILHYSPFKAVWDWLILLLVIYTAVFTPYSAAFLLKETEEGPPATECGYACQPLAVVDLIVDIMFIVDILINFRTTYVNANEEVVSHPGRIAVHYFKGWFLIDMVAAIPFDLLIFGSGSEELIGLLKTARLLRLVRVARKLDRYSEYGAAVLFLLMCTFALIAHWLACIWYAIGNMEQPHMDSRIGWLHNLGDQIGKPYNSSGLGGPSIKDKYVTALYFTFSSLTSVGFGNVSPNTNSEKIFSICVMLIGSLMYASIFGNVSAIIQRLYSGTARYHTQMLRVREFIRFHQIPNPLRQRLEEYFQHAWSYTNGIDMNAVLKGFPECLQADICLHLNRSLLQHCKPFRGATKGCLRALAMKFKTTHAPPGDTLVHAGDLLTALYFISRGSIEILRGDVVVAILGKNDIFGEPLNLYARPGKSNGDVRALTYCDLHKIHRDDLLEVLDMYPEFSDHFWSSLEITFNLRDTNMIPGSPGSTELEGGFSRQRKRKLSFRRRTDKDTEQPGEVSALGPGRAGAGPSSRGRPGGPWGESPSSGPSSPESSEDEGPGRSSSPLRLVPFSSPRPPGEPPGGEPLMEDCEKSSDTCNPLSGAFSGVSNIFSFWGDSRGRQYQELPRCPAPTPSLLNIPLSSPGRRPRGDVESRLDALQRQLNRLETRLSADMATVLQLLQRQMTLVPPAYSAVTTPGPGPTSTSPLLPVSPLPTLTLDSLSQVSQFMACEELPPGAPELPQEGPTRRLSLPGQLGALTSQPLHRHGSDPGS

Compound	hERG current change (%, negative = inhibition) at 10uM
COc1ccc(S(=O)(=O)N2CCN(CC(=O)Nc3ccccc3OC)CC2)cc1	-5.56%
CC1CCCC(NC(=O)c2cccc(N3CCCC3=O)c2)C1C (stereo not drawn)	-13.5%
COc1ccc(C(=O)Nc2nc3ccccc3s2)cc1OC	-65.8%
CCCn1c(=O)c(C(=O)NCCc2ccc(OC)c(OC)c2)c(O)c2ccccc21	10.5%
Nc1ccc2ncccc2c1N	6.47%
Cc1cc(OCC(O)CNC(C)(C)C)ccc1Cl.Cl (stereo not drawn)	-4.91%
Cc1ccccc1OCCNc1cc(N2CCCCC2)ccc1[N+](=O)[O-]	-17.2%
COc1cccc(CC(=O)N2CCC(n3nccc3NC(=O)C3CCOC3)CC2)c1 (stereo not drawn)	21.7%
CCSc1ccc2nnc(-c3cccs3)n2n1	-34%
COc1cccc(CN(C)CC(=O)NCc2ccccc2Cl)c1OC	-7.66%
CN(Cc1cccnc1)C(=O)Cc1ccc(NS(=O)(=O)c2cccc(C(F)(F)F)c2)cc1	-57.6%
CC(C)(C)NC(=O)CSc1ncccc1-c1nc2ccccc2[nH]1	-4.73%
CCOC(=O)c1c(C)n(C)c2ccc(O)c(CN(CC)CC)c12.Cl	-20%
C/C(=C/c1ccccc1)C(=O)N1CCN(c2ccccc2)CC1	-16.2%
Cn1nc(C(F)(F)F)c(-c2ccc(Br)cc2)c1NC(=O)Nc1ccc(F)cc1F	13%
Cl.c1ccc2c(c1)CC(N1CCCCC1)c1ccccc1S2 (stereo not drawn)	9.15%
O=C(CN1CCOCC1)Nc1ccc(NC(=O)c2ccccc2F)cc1	10.7%
COc1ccc2oc(C(=O)Nc3nccs3)c(C)c2c1	16.7%
CCOC(=O)C1CCN(C(=O)COc2ccc(Br)cc2C)CC1	-19.3%
CCCNC(=O)CN(CCc1ccccc1)S(C)(=O)=O	8.94%
OCCCNc1ncnc2sc(-c3ccccc3)cc12	3.23%
OC(CNC1CCCCC1)C(F)(F)F (stereo not drawn)	-2.73%

Compound	hERG current change (%, negative = inhibition) at 10uM
O=C(O)c1ccccc1SCC(=O)N1CCCCC1	15.2%
COc1ccc(NC(=S)N2c3ccccc3CC2C)cc1OC (stereo not drawn)	-5.96%
CN1CCN(C(=O)c2ccccc2NC(=O)c2ccc(C(C)(C)C)cc2)CC1	-9.21%
CC(=O)n1cc([C@H]2C=C(C(=O)N3CCN(Cc4ccccc4)CC3)O[C@@H](OCCCCO)C2)c2ccccc21	-42.5%
Cc1ccc(CNC(=O)c2ccccc2NS(=O)(=O)c2ccc(Cl)nc2)cc1	12.6%
COc1ccc(CCNC(=O)[C@@H](NC(=O)c2ccccc2F)C(C)C)cc1OC	-9.87%
Cc1sc(NC(=O)c2ccco2)c(C(c2ccncc2)N2CCOCC2)c1C (stereo not drawn)	-37.1%
CN(Cc1ccccc1)C(=O)Nc1ccccc1	7.49%
COc1ccc(CN2CCC(C(=O)Nc3ccc(Oc4cccnc4)cc3)CC2)cc1	-69.3%
COc1ccc(CN(C)C(=O)C2CCN(C(=O)Nc3ccccc3)CC2)cc1	-16.3%
COc1ccccc1CN1CCN(C(=O)COc2ccc3ccccc3c2)CC1	-36%
Cc1cccc(N2CCc3c2nc2ccc(Br)cc2c3N)c1.Cl	6.56%
CCCCNC(=O)[C@H]1C[C@H]1[C@@H](O)[C@H](CO)NC(=O)[C@H](CC(C)C)NC(=O)OC(C)(C)C	16.1%
NCc1nc(-c2ccc(Cl)cc2)no1	11.2%
CC(=O)n1cc([C@H]2C=C(C(=O)N3CCN(Cc4ccccc4)CC3)O[C@@H](OCc3ccc(CO)cc3)C2)c2ccccc21	-24%
OC(COC(c1ccccc1)c1ccccc1)CN1CCN(c2ccccn2)CC1 (stereo not drawn)	-74.7%
COc1ccc2[nH]c(CN3CCN(CC(C)C)C(CCO)C3)c(C)c2c1 (stereo not drawn)	5.18%
COc1ccc(Nc2nc3[nH]c(=O)cc(O)c3s2)cc1	14.2%
O=C(C1=C[C@H](c2csc3ccccc23)C[C@H](OCc2ccc(CO)cc2)O1)N1CCCCCCC1	-15.1%
CCOc1ccc(C(=O)N2CCCC(c3nc(-c4cccs4)no3)C2)cc1 (stereo not drawn)	-46.9%
COc1ccc2c(c1)C(C)=CC(C)(C)N2C(=O)Nc1ccccc1	-14.9%
COc1ccc(NC(=O)CN2CCN(CC(=O)Nc3ccc(OC)cc3)CC2)cc1	-76.6%

Compound	hERG current change (%, negative = inhibition) at 10uM
Fc1ccccc1Nc1nc2ccccc2n2nnnc12	7.8%
O=[N+]([O-])c1ccc(OCCCCN2CCCCC2)cc1	-69.4%
O=C(c1cc2ccccc2oc1=O)N(c1ccccc1)C1C=CS(=O)(=O)C1 (stereo not drawn)	2.29%
CNC(=O)c1csc(-c2ccc(Cl)cc2)n1	-4.29%
COc1cc(OC)cc(OC(=O)C2CCN(C(=O)c3ccc(F)cc3)CC2)c1	-7.47%
Cc1ccc(N2CC(C(=O)N/N=C/c3cccc([N+](=O)[O-])c3)CC2=O)cc1 (stereo not drawn)	-22.2%
CCOC(=O)c1oc2ccc(Br)cc2c1NC(=O)CN1CCN(C)CC1	-65.8%
COc1ccc(Br)cc1CN1C(=O)NC2(CCCCCC2)C1=O	10.4%
S=c1[nH]c(-c2ccccc2)cs1	66.4%
CN(C)CC/C=C1/c2cc(F)ccc2Sc2ccc(Cl)cc21.Cl	-34.5%
C=CC[C@]12C[C@@H](OC)C(=O)C=C1O[C@@H](c1ccc(OC)c(OC)c1)[C@H]2C	14.5%
O=C(NCc1cccnc1)/C(=C/c1ccco1)NC(=O)c1ccccc1	-58.6%
CCOCCCN(C(=O)c1snc(C(N)=O)c1N)C(C(=O)NC1CCCC1)c1ccc(OC)cc1 (stereo not drawn)	-60.5%
Cn1c(=O)n(Cc2ccccc2Br)c2ccccc21	-10.3%
O=C(NCCCN1CCN(c2cccc(Cl)c2)CC1)c1ccc(N2CCCC2=O)cc1	-26.4%
CC1=C(c2ccccc2)[N+](=O)C2(CCCCC2)N1[O-]	-4.49%
C=CCn1c(O)c(C=NCCCOc2ccc(CC)cc2)c(=O)[nH]c1=S	21.8%
COc1c(C)cc(C(=O)C2CCCN(Cc3cccc4nccnc34)C2)cc1C (stereo not drawn)	-64.5%
CC1CC(C)CN(S(=O)(=O)c2ccc3c(c2)CC(C)N3C(=O)C2CCC2)C1 (stereo not drawn)	4.7%
CC(CN1CCOCC1)C(=O)c1ccccc1.Cl (stereo not drawn)	8.47%
O=c1oc2cccnc2n1CCS(=O)(=O)c1ccc(F)cc1	9.29%
Cc1cnc(-c2nnc(N(C)C(=O)C3CCCO3)s2)cn1 (stereo not drawn)	2.91%

Compound	hERG current change (%, negative = inhibition) at 10uM
CN1CCc2c(sc(NC(=O)c3cc(Cl)sc3Cl)c2C(N)=O)C1.Cl	-59.8%
O=C(/C=C/c1ccc(F)cc1)NCC1(c2ccccc2)CCOCC1	-50.5%
O=C(CN1CCN(C(=O)c2cccs2)CC1)Nc1ccc(Br)cc1	-71.8%
COc1ccc(NC(=O)N2C[C@@H]3C[C@@H](C2)c2cccc(=O)n2C3)cc1	7.74%
CCN1CCN(C(C(=O)NC2CCCC2)c2cc3c(cc2[N+](=O)[O-])OCO3)CC1 (stereo not drawn)	-1.51%
COc1cc(C(CCN2CCN(c3ccccc3)CC2)c2c(OC)cc(OC)c3ccc(=O)oc23)cc(OC)c1OC (stereo not drawn)	-8.86%
Cc1cc(C)c(C#N)c(N2CCN(CCOc3ccc(Cl)cc3)CC2)n1	-33.6%
COC(=O)c1ccc(COC(=O)CNC(=O)CNC(=O)c2ccc(OC)cc2)cc1	-6.8%
Cc1cccc2cc(CN(Cc3ccccc3)C(=O)N(C)C)c(=O)[nH]c12	-11.5%
CCCCN(C)C(=O)c1nc2ccccn2c1CN1CCN(C(=O)c2cccs2)CC1	-51.8%
O=c1[nH]c(=O)n(C2CCCCCC2)c(O)c1C=NC1CCN(Cc2ccccc2)CC1	-53.2%
O=C(Nc1ccccc1SCC1CSc2nc3ccccc3c(=O)n21)c1ccccc1Cl (stereo not drawn)	-70.5%
Oc1ccc(-c2nnc(Nc3cccc(O)c3)c3ccccc23)cc1	-7.99%
Cc1ccc(SCC(=O)NC(C)(C)C)cc1	-8.22%
O=C(CN1CCOCC1)N/N=C/c1ccccc1	-14.4%
CC(C)Oc1ccc(C2CC(=O)N(Nc3ccc([N+](=O)[O-])cc3[N+](=O)[O-])C2=O)cc1 (stereo not drawn)	-15.6%
CCn1cc(C(=O)NCCCOC)c(=O)c2cc(S(=O)(=O)N(C)C)ccc21	14.3%
CCn1nc(C)c(CNC(=O)CC2C(=O)NCCN2CC(C)C)c1C (stereo not drawn)	11.7%
CCN1CCN(c2ncc(C(=O)Nc3cc(Cl)ccc3OC)c3ccccc23)CC1	-61.5%
O=C1C=C(c2ccccc2)C[C@H](c2cccs2)[C@H]1n1cnc([N+](=O)[O-])c1	-18.8%
CCOC(=O)C1=C(C)Nc2ncnn2C1/C=C/c1ccccc1 (stereo not drawn)	-2.68%
